Screening results (PubChem)
TSHR agonist – TSH receptor (human) agonism | P16473 | HEK293-CNG-TSHR cells (CNG channel as cAMP sensor), membrane potential dye, cAMP | Potency, µM (top dose mostly 57.1 µM), most hits filed as activators | hit rate 0.48% among 73,000 | AID 926; active means well fitted activation curve with a large enough effect in the main read-out, with a control signal flat, not every such curve was filed as active; inconclusive means small, poorly fitted or top-dose-only effect, or a change in a side signal; inactive means no such curve, though single readings can be large or run the other way; reference of the percent scale not stated here;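 further: the control signal comes from parental cells without the receptor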
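HEK 293 cells stably expressing TSHR and a cAMP-gated CNG channel; parental CNG-only cells as counterscreen. Cells preloaded 60 min with membrane potential dye plus 100 uM RO 20-1724, then compound 30 min; fluorescence read at 590 nm.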
FLuc inh – inhibitors of firefly luciferase; P08659; purified firefly luciferase, luminescence, 8 min; Potency, µM (doses to about 57.1 µM), most hits filed as inhibitors; hit rate 2.2% among 72,000; AID 411; further: nearly all actives have a fitted effect of over 40% in size
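Compounds were tested as concentration series (qHTS) against purified P. pyralis luciferase with luciferin and 10 uM ATP in 50 mM imidazole pH 7.2, 50 mM KCl, 7 mM MgCl2, 0.01% Tween 20, 0.05% BSA. Luminescence was read after 8 min at ambient temperature.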
PK Bst – pyruvate kinase (B. stearothermophilus) modulation; purified pyruvate kinase, luminescence ATP production; ribose 5-phosphate activator present at AC10; Potency, µM; hit rate 1.2% among 51,000; in the data active means potency below about 11 µM; inconclusive means mostly about 12 µM to 25 µM;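 the screen sought inhibitors and activators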
HEK293 cAMP ctrl – parental HEK293 cAMP activation (counter-screen) | parental HEK293 CNG cAMP sensor, membrane potential fluorescence | Potency, µM (top dose mostly 57.1 µM), usual class: activators | hit rate 2.5% among 73,000 | AID 938; further: nearly all actives have a fitted effect of over 55% in size
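Counterscreen for endogenous-receptor signalling: CNG-channel HEK 293 cells report cAMP rise by membrane depolarization. After 60 min dye equilibration with 100 uM RO 20-1724, compounds incubated 30 min before bottom-read fluorescence at 590 nm.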
GBA activity – alters purified human glucocerebrosidase activity. hit rate 1.1% among 48,000. purified enzyme, resorufin glucoside fluorescence (screen aimed at inhibitors), 20 min. Potency, µM. P04062; in the data active means potency below about 15 µM; inconclusive means mostly about 16 µM to 33 µM;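 further: the screen sought inhibitors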
Target sequence (P04062 whole entry, looked up): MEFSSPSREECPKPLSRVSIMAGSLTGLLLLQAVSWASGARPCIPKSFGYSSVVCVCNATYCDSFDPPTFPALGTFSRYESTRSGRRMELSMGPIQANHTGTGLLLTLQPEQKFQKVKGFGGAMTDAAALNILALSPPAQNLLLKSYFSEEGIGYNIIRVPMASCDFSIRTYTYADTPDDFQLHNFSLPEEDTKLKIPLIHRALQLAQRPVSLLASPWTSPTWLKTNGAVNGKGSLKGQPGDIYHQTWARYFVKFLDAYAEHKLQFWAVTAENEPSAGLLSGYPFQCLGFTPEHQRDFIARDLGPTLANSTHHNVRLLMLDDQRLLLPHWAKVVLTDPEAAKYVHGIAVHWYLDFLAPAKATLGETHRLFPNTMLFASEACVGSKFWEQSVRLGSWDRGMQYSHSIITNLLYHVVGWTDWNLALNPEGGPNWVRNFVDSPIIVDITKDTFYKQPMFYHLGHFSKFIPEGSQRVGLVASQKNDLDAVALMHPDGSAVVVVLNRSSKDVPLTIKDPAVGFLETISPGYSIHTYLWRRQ
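Compounds titrated against 0.2 nM normal enzyme, 30 uM resorufin beta-D-glucopyranoside substrate, citrate/phosphate buffer with taurocholate and tween-20, pH 5.9. Reaction ran 20 min at room temperature; fluorescence (Ex 548/Em 600) gave AC50.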
Large screens that a line does not name were inactive; ! = not confirmed by another sample. Compounds with a hit are over-represented: about 5.8% of the library has one in this group of screens. Unless noted, the call rests on the fitted dose curve; in most records, active means well fitted curve in the direction sought with a large enough effect; inconclusive means small, poorly fitted or top-dose-only effect, or another doubt; inactive means no such curve, though single readings can be large; an effect the other way counts as inactive or inconclusive.

COc1ccc2c(c1OC)CN1CCc3cc4c(cc3[C@H]1C2)OCO4	none (no result: PK Bst, GBA activity)
COc1ccc(C2=NCC(=O)N(CC(=O)NCc3ccco3)c3sc4c(c32)CCCC4)cc1OC	none (no result: TSHR agonist)
CCN(CC)C(=O)N[C@@H]1C=C2c3cccc4[nH]cc(c34)C[C@@H]2N(C)C1	TSHR agonist inconclusive, HEK293 cAMP ctrl 15.8µM! (no result: PK Bst, GBA activity)
CC(=O)N1C[C@@H]2C[C@H](C1)c1cccc(=O)n1C2	none (no result: PK Bst, GBA activity)
C[C@@H]1O[C@@H](O[C@H]2C[C@@H](O)[C@]3(CO)[C@@H]4[C@@H](O)C[C@]5(C)[C@H]([C@@H]6COC(=O)C6)CC[C@@]5(O)[C@H]4CC[C@@]3(O)C2)[C@H](O)[C@H](O)[C@@H]1O	TSHR agonist inconclusive, HEK293 cAMP ctrl 25.1µM (no result: PK Bst, GBA activity)
C[C@@H]1O[C@H]1P(=O)(O)O	TSHR agonist inconclusive, HEK293 cAMP ctrl inconclusive (no result: PK Bst, GBA activity)
Cc1nn(Cc2ccccc2Cl)c(Cl)c1C(=O)OCC(=O)NCc1ccco1	TSHR agonist inconclusive, HEK293 cAMP ctrl 25.1µM
O=c1cccc2n1C[C@@H]1C[C@H]2CN2CCCC[C@H]12	none (no result: PK Bst, GBA activity)
C[C@@]12CC[C@H]3[C@@H](CCC4=CC(=O)CC[C@]43C)[C@H]1CCC2=O	TSHR agonist inconclusive, HEK293 cAMP ctrl inconclusive (no result: PK Bst, GBA activity)
C[C@@]12CC[C@H](O[C@@H]3O[C@H](CO)[C@@H](O)[C@H](O)[C@@H]3O)C[C@@H]1CC[C@H]1[C@H]2CC[C@@]2(C)[C@@H](C3=CCOC3=O)CC[C@]12O	none (no result: PK Bst, GBA activity)
CN(C)[C@@H]1C(=O)C(C(N)=O)=C(O)[C@]2(O)C(=O)C3=C(O)c4c(O)cccc4[C@@](C)(O)[C@@H]3C[C@@H]12	none (no result: PK Bst, GBA activity)
Nc1ncnc2c1ncn2[C@@H]1O[C@@H](COP(=O)(O)CP(=O)(O)OP(=O)(O)O)[C@H](O)[C@@H]1O	TSHR agonist inconclusive, HEK293 cAMP ctrl inconclusive (no result: PK Bst, GBA activity)
O=c1c2ccccc2[se]n1-c1ccccc1	FLuc inh 15.8µM (no result: GBA activity)
CCNC(=O)[C@@H]1O[C@@H](n2cnc3c(N)ncnc32)[C@H](O)[C@H]1O	TSHR agonist inconclusive, HEK293 cAMP ctrl 0.159µM (no result: PK Bst, GBA activity)
CO[C@@H](C)[C@](O)(C(=O)OC1=CCN2CC[C@H](O)[C@H]12)C(C)C	none (no result: PK Bst, GBA activity)
O=C(CSc1nnc2c3c4c(sc3ncn12)CCCC4)NCc1ccco1	TSHR agonist inconclusive, HEK293 cAMP ctrl 12.6µM
COc1ccc2c(c1OC)C(=O)O[C@H]2[C@H]1c2cc3c(cc2CCN1C)OCO3	TSHR agonist inconclusive, HEK293 cAMP ctrl 12.6µM! (no result: PK Bst, GBA activity)
CN(C)Cc1c[nH]c2ccccc12	TSHR agonist 15.8µM! (no result: PK Bst, GBA activity)
CN[C@H]1[C@H](C)O[C@@H](O[C@@H]2C/C=C(/C)C/C(C)=C\C=C/CC[C@@H](C)CNC(=O)/C=C\C=C/[C@H]2C)C[C@@H]1O	none (no result: PK Bst, GBA activity)
CC(NS(=O)(=O)c1ccc(CCC(=O)N2CCN(C)CC2)cc1)c1ccccc1 (stereo unspecified)	TSHR agonist inconclusive, HEK293 cAMP ctrl 3.98µM
CN1CCCC2(CCN(C(=O)c3ccncc3)CC2)C1	TSHR agonist inconclusive, HEK293 cAMP ctrl 10µM (no result: PK Bst, GBA activity)
Cc1cc(NC(=O)CSc2nc3c(c(=O)n2-c2ccc(Cl)cc2)SCC3)no1	TSHR agonist inconclusive, HEK293 cAMP ctrl inconclusive, GBA activity 13.7
CC1=NN=C(c2ccc(N)cc2)c2cc3c(cc2C1)OCO3	FLuc inh 2µM! (no result: PK Bst, GBA activity)
CCCCCC[C@H]1C(=O)O[C@@H](C)[C@H](NC(=O)c2cccc(NC=O)c2O)C(=O)O[C@@H](C)[C@@H]1OC(=O)CC(C)C	TSHR agonist inconclusive, HEK293 cAMP ctrl inconclusive (no result: PK Bst, GBA activity)
Cc1nn(CCC#N)c2c1P(=S)(N1CCCC1)OC(c1ccc(F)cc1)=N2 (stereo unspecified)	TSHR agonist 15.8µM (no result: GBA activity)
CCCC[C@@H]1C[C@H]1C(NP(=O)(c1ccccc1)c1ccccc1)c1ccc(Cl)cc1 (stereo partly specified)	TSHR agonist inconclusive, HEK293 cAMP ctrl 2.51µM (no result: FLuc inh, PK Bst, GBA activity)
COc1ccc2c(c1)c(CCN1CCOCC1)c(C)n2C(=O)c1cccc(Cl)c1Cl	TSHR agonist inconclusive, HEK293 cAMP ctrl 10µM (no result: FLuc inh, PK Bst, GBA activity)
CCOC(=O)c1c(C)n(CCN2CCN(C)CC2)c2ccc(OC)cc12	GBA activity inconclusive
COc1ccc2c(c[n+](C)c3c4cc5c(cc4ccc23)OCO5)c1OC	TSHR agonist inconclusive, FLuc inh 31.6µM (no result: PK Bst, GBA activity)
Cc1cc(NC(=O)COC(=O)c2c(C)nn(Cc3ccccc3Cl)c2Cl)no1	TSHR agonist inconclusive, HEK293 cAMP ctrl inconclusive
Cc1c([C@@H](C)[C@H]2NC[C@H](C)C[C@@H]2O)ccc2c1C[C@@H]1[C@H]2CC=C2C[C@@H](O)CC[C@@]21C	none (no result: PK Bst, GBA activity)
